Compound activity as filed in PubChem BioAssay.
Rows were chosen to be rich in hits. Some 9.3% of all compounds tested hit in one or more screens of this group.
ELG1 repair inh – qHTS screen for small molecules that inhibit ELG1-dependent DNA repair in human embryonic kidney (HEK293T) cells expressing luciferase-tagged ELG1; 330,000 compounds, 2.3% hits; Potency, µM (top dose mostly 46.1 µM), for inactives: at the top dose activity change, negative = inhibition, hits mostly inhibitors; HEK293T ELG1-luciferase reporter, luminescence, 16 h; DNA damage induced by 5-fluorouridine; AID 504467, 2011; note: % is set by controls: 0 for no effect and ±100 for the full control effect; nearly all actives have a fitted effect of over 55% in size
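HEK293T cells expressing luciferase-tagged ELG1 (2,000/well) received 5-Fluorouridine plus compound or DMSO for 16 hr at 37 °C. Luciferase was read by ONE-Glo luminescence after 30 min at room temperature.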
NPC1 promoter act – qHTS Assay for NPC1 Promoter Activators. Huh7 NPC1 promoter luciferase reporter, 24 h. AID 485313, 2010. 320,000 compounds, 2.4% hits. Potency, µM (top dose mostly 9.22 µM), for inactives: at the highest dose activation, most hits filed as activators; note: % of control where 0% means no effect; nearly all actives have a fitted effect of over 60% in size
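NPC1 promoter–luciferase Huh7 cells; 24 h compound; luminescence.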
Rab9 promoter act – qHTS Assay for Rab9 Promoter Activators; Potency, µM (doses to about 9.22 µM), inactives show at the top dose activation, negative = inhibition, hits mostly activators; AID 485297, 2010; 320,000 compounds, 2.8% hits; Huh7 Rab9 promoter-luciferase reporter, luminescence, 24 h; note: % of control where 0% means no effect; nearly all actives have a fitted effect of over 60% in size
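Quantitative HTS format; Huh7 Rab9-luciferase reporter cells (1500/well) receive compound 2 h post-plating, incubate 24 h at 37 °C, then get luciferase reagent for 10 min before luminescence reading.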
FLuc modulator – qHTS profiling assay for firefly luciferase inhibitor/activator using purifed enzyme and Km concentrations of substrates (counterscreen for miR-21 project) | Luciferin 4-monooxygenase (Photinus pyralis), P08659 | purified FLuc, Km substrates, luminescence inhibition | Potency, µM (doses to about 57.5 µM), without a hit: at the top dose activity change, negative = inhibition, usual class: inhibitors | 360,000 compounds, 6.9% hits | AID 588342, 2011;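 note: plate controls were vehicle for no effect and reference inhibitor for full effect; nearly all actives have a fitted effect of over 55% in size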
Target sequence (P08659 whole entry, looked up): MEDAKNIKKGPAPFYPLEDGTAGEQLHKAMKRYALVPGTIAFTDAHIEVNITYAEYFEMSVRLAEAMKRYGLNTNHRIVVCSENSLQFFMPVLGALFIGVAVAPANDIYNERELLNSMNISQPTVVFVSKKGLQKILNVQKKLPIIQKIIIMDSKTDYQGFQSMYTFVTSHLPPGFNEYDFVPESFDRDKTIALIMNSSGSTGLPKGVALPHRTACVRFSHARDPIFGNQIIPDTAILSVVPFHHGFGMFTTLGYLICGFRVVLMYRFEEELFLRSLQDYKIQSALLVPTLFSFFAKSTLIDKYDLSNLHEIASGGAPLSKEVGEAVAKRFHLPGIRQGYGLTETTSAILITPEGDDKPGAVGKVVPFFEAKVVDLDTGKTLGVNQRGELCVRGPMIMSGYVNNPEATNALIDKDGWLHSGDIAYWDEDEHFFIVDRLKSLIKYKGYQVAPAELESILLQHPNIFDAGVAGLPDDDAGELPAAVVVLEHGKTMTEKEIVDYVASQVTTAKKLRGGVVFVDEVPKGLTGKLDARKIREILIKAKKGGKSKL
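Purified P. pyralis luciferase (10nM final) with 10uM D-luciferin and 10uM ATP (Km levels) in 50mM Tris acetate pH 7.5, 10mM Mg acetate, 0.01% Tween-20, 0.05% BSA; qHTS 6-point titration, ~60 µM downward; luminescence read.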
SMN2 splice enh – qHTS Assay for Enhancers of SMN2 Splice Variant Expression | HEK293 SMN2-luciferase splicing reporter, luminescence, 30-36 h | Potency, µM (titrated, usually from 46.1 µM), without a hit: at the highest dose activity change, positive = activation, hits mostly activators | 210,000 compounds, 2.8% hits | AID 1458, 2008; note: % of control where 0% means no effect; nearly all actives have a fitted effect of over 55% in size
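HEK293 cells carry an SMN2 minigene-luciferase reporter in which exon 7 inclusion puts luciferase in frame. Cells were seeded at 2000 cells/well, attached for 10-12 hours, then exposed to compounds for 30-36 hours at 37C before ONE-Glo luminescence.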
ELG1 genotox – qHTS screen for small molecules that induce genotoxicity in human embryonic kidney (HEK293T) cells expressing luciferase-tagged ELG1 | HEK293T ELG1-luciferase reporter, luminescence, 16 h | 330,000 compounds, 1.3% hits | Potency, µM (doses to about 46 µM), inactives show at the top dose activity change, positive = activation, actives largely listed as activators; note: % of control where 0% means no effect; nearly all actives have a fitted effect of over 60% in size
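Quantitative HTS format in 1536-well plates. HEK293T ELG1-luciferase reporter cells receive test compound and are incubated 16 hr at 37 °C, 5% CO2; ONE-Glo added, 30 min room temperature, then luminescence read.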
* hit, by the source's call; ? = inconclusive; nt = no result given; [ ] = another dose, or the depositor's remark. Calls come from the whole dose curve; as a rule, active = well fitted curve in the direction sought with a large enough effect; inconclusive = small, poorly fitted or top-dose-only effect, or another doubt; inactive = no such curve, though single readings can be large; an effect the other way counts as inactive or inconclusive. Potency is the fitted concentration of half-maximal effect.

SMILES | ELG1 repair inh | NPC1 promoter act | Rab9 promoter act | FLuc modulator | SMN2 splice enh | ELG1 genotox
Brc1ccc(-c2csc(N3CCCCCC3)n2)cc1 | ? | -8% | -15% | 8.5µM* | nt | 7%
Cc1c(NC(=O)COC(=O)/C=C/c2cccc(Br)c2)c(=O)n(-c2ccccc2)n1C | 5% | 1% | -10% | nt | nt | 3%
COc1ccc(-c2c(C)nn3c(NC4CCCC4)cc(C)nc23)cc1OC | ? | -13% | -3% | -13% | nt | -8%
Cc1c(C(=O)N(C)C)c2cc(Cl)ccc2n1O | -1% | -5% | -3% | 1% | -5% | 2%
COc1ccc(-n2ncc3c(NCc4ccccn4)ncnc32)cc1 | ? | ? | ? | 15µM* | ? | ?
COc1ccc2oc(C(=O)Nc3nc4ccc(S(C)(=O)=O)cc4s3)c(C)c2c1 | 11% | 1% | -2% | ? | nt | -8%
C=CCNc1nc(-c2cc3ccccc3o2)cs1 | ? | 1µM* | 0.63µM* | 0.34µM* | 0.56µM* | 0.52µM*
Cc1ccc2nc(-c3sc4nc(C)cc(C)c4c3N)[nH]c2c1 | ? | 21% | ? | 0.34µM* | 2.5µM* | ?
COc1ccc(Cl)cc1S(=O)(=O)N1CCN(C(=O)c2cc(-c3ccc(Br)cc3)n[nH]2)CC1 | nt | nt | nt | -3% | nt | nt
Cc1ccc(C)c(CNC(=O)c2ccc3c(c2)nc2n3CCCCC2)c1 | nt | nt | nt | 15µM* | nt | nt
COc1ccc(C(=O)NCc2nnc(SCC(=O)Nc3cccc(C(F)(F)F)c3)o2)cc1OC | -4% | -5% | -4% | 6% | 23% | -1%
N#Cc1c(NC(=O)CSc2nc(-c3ccccc3)cc(C(F)(F)F)n2)sc2c1CCC2 | 7.3µM* | -4% | -7% | 0% | -19% | -3%
CCOc1ccc(/C=C2\C(=O)c3ccccc3OC2c2ccccc2)cc1 (configuration not stated) | 5% | 1% | -2% | ? | -23% | 0%
Cc1cc(NC(=O)c2cccc(F)c2)no1 | ? | 26% | 26% | ? | 14% | ?
CCCCc1cc(=O)oc2cc(C)cc(OCC(=O)Nc3ccccn3)c12 | ? | 2µM* | 2.5µM* | 8.5µM* | nt | ?
Nc1ccc(N(CCO)CCO)cc1 | -2% | 1% | 14% | 4% | nt | 1%
C/C(=N\N=C(N)N)c1cccc([N+](=O)[O-])c1 | 5% | 5% | -4% | 4% | 3% | 2%
CC(=O)c1c(C)[nH]c(C(=O)Nc2nc(-c3ccccc3)c(C)s2)c1C | ? | ? | ? | 3µM* | nt | 9%
Cc1ccc(-c2nn(-c3ccccc3)cc2C(=O)Nc2ccc(C)c(S(=O)(=O)N3CCOCC3)c2)cc1 | ? | -1% | -4% | ? | -5% | -1%
CCOc1ccc(CN2CCc3nc(N4CCN(c5ccccn5)CC4)ncc3C2)cc1OC | nt | nt | nt | -8% | nt | nt
O=C(NCCCn1ccnc1)c1cn(-c2ccccc2)nc1-c1ccccc1 | nt | nt | nt | 12µM* | 6% | nt
COC(=O)c1cccc(NC(=O)CN(c2ccc3c(c2)OCO3)S(C)(=O)=O)c1C | ? | 10% | 10% | -6% | 3% | -5%
CCC1(C)Cc2c(sc3nnn(CC(=O)Nc4ccccc4C)c(=O)c23)CO1 (configuration not stated) | 10µM* | 9% | 2% | 2% | -5% | -3%
CNc1nc(-c2ccc([N+](=O)[O-])cc2)cs1 | ? | ? | ? | 12µM* | 6% | 3%
CCN(CC(=O)Nc1c(F)cccc1F)C(=O)c1csc2c1CCCC2 | -2% | 0% | -2% | -2% | nt | 2%
SMILES | ELG1 repair inh | NPC1 promoter act | Rab9 promoter act | FLuc modulator | SMN2 splice enh | ELG1 genotox
CC(C)C(OC(=O)c1cccs1)C(=O)NCc1ccco1 (configuration not stated) | 3% | 1% | -5% | 1% | 18% | 1%
CCCNc1c(NS(=O)(=O)c2ccc(Cl)s2)c(=O)oc2ccccc12 | 22% | 0% | 5% | 1% | nt | 2%
O=C(N/N=C/c1ccc2cccc(OCc3ccccc3)c2n1)c1ccc(Cl)cc1 | ? | 6% | 4% | 6.7µM* | -4% | -10%
Cc1cnc(NC(=O)c2ccco2)s1 | ? | ? | ? | 21µM* | ? | ?
O=C(c1ccc(F)c(S(=O)(=O)N2CCOCC2)c1)N(c1ccccc1)c1ccccn1 | -2% | -5% | -2% | -1% | 6% | -3%
COc1ccccc1C(=O)Nc1c(C(=O)N(C)c2ccccc2)sc2nc(C)cc(C)c12 | nt | nt | nt | 1% | 6% | nt
CC(=O)c1c(C)[nH]c(C(=O)NCCc2cccc(C)c2)c1C | ? | ? | ? | 17µM* | 11% | 6%
COc1ccccc1N(/N=C1\Sc2ccccc2C1=O)C(C)=O | ? | 25% | 4.5µM* | 12µM* | nt | 0.92µM*
COc1cc(/C=C/C(=O)OCC(=O)c2c(N)n(C)c(=O)n(C)c2=O)ccc1OC(F)F | 3% | -10% | 0% | 0% | -12% | -6%
O=C(NNC(=O)c1ccc(Cl)cc1Cl)c1cnccn1 | 0% | 5% | 1% | ? | nt | -2%
Cc1ccc(NC(=O)c2nnn(-c3cccc(C(F)(F)F)c3)c2N)cc1 | 12% | -3% | -2% | -2% | 0% | 15%
Cc1ccc2[nH]c(=O)c(CN(CCN3CCOCC3)C(=O)Nc3ccccc3F)cc2c1 | 16µM* | -3% | -1% | -2% | -14% | -4%
CCC1=NN2C(=N)/C(=C\c3cccn3-c3ccc(C)c(C)c3)C(=O)N=C2S1 | 18µM* | 1% | -3% | ? | 3% | -10%
O=C(NNC1=NS(=O)(=O)c2ccccc21)c1ccccc1 | ? | 29% | 25% | 4.8µM* | nt | 6%
CCCOc1ccc(CSc2ncn[nH]2)cc1 | ? | 17% | 26% | 11µM* | ? | ?
Cn1c(CC(=O)c2ccc(Br)cc2)[n+](C)c2ccccc21 | ? | -9% | -7% | 0% | -9% | -5%
